Test results: the supplement of paper PMC11732987, “Enantioselective OTUD7B fragment discovery through chemoproteomics screening and high-throughput optimisation” (Communications Chemistry, 2025)

Assays:
Assay in all cases: log2 ratio of Biotin-Ahx-Ub-VS probe labelling (fragment/DMSO); higher = less target engagement (more negative = stronger competition), active = hit call of the paper (q ≤ 0.05, log2 ratio ≤ -1)
Details in all cases: compound concentration: 200 uM; treatment time: 3 h
USP19 = target: T1, USP19 (UniProt O94966)
T1 sequence (whole entry): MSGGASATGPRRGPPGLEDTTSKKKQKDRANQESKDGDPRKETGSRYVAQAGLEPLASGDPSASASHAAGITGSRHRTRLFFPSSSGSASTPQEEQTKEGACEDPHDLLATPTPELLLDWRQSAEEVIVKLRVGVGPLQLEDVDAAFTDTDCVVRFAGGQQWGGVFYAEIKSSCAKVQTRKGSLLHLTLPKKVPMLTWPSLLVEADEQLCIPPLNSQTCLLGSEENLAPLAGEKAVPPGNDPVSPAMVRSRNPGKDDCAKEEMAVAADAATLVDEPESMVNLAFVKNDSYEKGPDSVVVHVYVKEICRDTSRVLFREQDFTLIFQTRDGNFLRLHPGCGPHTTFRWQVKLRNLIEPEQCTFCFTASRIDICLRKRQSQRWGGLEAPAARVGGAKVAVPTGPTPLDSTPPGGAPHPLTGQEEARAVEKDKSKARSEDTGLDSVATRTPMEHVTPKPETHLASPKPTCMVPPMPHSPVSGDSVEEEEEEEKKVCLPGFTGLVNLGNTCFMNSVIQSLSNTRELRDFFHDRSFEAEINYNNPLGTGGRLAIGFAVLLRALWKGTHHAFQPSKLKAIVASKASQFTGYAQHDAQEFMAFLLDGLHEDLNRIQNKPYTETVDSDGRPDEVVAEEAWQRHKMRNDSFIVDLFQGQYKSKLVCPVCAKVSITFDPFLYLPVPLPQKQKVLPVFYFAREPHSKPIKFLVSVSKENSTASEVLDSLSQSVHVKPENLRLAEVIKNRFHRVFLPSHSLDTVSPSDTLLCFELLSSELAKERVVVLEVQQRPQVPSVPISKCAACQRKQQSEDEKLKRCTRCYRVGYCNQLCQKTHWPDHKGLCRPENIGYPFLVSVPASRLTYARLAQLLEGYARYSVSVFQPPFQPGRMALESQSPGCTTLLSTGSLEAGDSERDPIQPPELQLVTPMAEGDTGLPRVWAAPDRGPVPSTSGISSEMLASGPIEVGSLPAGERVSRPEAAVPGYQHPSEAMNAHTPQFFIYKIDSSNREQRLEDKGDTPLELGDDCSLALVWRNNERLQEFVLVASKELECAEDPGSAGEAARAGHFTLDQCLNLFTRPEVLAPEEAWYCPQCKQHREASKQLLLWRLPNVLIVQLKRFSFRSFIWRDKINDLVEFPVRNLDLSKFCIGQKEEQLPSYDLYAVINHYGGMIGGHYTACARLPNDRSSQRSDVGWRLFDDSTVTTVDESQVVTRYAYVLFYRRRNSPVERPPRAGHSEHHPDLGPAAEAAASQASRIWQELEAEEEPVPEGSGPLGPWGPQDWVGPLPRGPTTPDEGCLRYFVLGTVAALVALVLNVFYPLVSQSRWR
In short: (§1)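 Labelling with Biotin-Ahx-Ub-VS (0.5 µM final, 1 h) followed a 3 h triplicate treatment of HEK293T lysate (495 µg per sample, Tris/CHAPS/IGEPAL buffer with protease inhibitors) with fragment at 200 µM or vehicle. Labelled DUBs were NeutrAvidin-enriched, digested with LysC and trypsin, and run by diaPASEF LC-MS/MS. The values, average log2 fragment/vehicle ratios by unpaired t-test, come from global-median-normalised Spectronaut label-free quantities. Proteins with ≥2 unique peptides were used.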

USP22 = target: T2, USP22 (UniProt Q9UPT9)
T2 sequence (whole entry): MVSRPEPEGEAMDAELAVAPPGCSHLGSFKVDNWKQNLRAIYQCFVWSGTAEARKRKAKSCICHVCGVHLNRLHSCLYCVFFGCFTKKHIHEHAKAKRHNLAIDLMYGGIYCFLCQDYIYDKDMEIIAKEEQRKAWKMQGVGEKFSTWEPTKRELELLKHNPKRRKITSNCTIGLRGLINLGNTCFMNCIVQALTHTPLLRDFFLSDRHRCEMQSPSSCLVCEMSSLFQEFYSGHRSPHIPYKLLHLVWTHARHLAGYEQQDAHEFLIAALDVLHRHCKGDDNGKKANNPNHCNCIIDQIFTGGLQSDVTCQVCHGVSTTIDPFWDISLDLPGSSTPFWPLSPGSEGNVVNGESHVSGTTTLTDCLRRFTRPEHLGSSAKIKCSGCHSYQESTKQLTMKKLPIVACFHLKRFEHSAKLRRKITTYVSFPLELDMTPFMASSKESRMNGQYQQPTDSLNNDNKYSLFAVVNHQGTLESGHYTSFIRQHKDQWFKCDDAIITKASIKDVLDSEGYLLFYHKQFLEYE
In short: as §1

USP24 = USP24 (UniProt Q9UPU5)
In short: as §1

USP25 = target: T3, USP25 (UniProt Q9UHP3)
T3 sequence (whole entry): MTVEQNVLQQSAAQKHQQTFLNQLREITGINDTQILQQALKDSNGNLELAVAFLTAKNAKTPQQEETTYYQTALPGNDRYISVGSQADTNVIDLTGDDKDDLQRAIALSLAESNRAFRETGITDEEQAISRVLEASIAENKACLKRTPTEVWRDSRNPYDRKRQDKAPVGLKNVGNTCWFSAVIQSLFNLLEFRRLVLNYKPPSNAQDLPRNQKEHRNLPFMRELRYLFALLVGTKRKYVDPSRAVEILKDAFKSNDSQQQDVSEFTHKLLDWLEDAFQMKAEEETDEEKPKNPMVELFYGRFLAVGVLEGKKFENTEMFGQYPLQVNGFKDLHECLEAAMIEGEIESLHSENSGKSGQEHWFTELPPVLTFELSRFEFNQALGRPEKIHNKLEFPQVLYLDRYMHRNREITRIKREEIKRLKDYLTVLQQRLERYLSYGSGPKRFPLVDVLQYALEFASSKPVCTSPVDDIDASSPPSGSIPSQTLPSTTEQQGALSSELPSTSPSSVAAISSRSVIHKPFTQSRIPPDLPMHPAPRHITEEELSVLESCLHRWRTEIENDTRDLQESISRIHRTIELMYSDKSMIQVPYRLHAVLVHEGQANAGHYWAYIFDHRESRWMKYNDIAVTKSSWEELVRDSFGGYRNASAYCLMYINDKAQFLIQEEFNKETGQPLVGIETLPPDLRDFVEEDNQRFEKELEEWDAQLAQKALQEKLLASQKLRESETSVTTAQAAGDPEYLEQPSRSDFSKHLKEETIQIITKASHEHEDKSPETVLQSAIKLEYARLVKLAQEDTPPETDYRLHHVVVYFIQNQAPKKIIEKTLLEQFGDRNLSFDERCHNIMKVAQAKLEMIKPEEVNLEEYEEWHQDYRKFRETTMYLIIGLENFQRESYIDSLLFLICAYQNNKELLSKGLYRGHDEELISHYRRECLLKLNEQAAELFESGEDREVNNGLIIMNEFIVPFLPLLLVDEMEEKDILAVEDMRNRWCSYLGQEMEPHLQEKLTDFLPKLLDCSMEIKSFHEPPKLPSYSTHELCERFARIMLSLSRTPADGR
In short: as §1

USP28 = target: T4, USP28 (UniProt Q96RU2)
T4 sequence (whole entry): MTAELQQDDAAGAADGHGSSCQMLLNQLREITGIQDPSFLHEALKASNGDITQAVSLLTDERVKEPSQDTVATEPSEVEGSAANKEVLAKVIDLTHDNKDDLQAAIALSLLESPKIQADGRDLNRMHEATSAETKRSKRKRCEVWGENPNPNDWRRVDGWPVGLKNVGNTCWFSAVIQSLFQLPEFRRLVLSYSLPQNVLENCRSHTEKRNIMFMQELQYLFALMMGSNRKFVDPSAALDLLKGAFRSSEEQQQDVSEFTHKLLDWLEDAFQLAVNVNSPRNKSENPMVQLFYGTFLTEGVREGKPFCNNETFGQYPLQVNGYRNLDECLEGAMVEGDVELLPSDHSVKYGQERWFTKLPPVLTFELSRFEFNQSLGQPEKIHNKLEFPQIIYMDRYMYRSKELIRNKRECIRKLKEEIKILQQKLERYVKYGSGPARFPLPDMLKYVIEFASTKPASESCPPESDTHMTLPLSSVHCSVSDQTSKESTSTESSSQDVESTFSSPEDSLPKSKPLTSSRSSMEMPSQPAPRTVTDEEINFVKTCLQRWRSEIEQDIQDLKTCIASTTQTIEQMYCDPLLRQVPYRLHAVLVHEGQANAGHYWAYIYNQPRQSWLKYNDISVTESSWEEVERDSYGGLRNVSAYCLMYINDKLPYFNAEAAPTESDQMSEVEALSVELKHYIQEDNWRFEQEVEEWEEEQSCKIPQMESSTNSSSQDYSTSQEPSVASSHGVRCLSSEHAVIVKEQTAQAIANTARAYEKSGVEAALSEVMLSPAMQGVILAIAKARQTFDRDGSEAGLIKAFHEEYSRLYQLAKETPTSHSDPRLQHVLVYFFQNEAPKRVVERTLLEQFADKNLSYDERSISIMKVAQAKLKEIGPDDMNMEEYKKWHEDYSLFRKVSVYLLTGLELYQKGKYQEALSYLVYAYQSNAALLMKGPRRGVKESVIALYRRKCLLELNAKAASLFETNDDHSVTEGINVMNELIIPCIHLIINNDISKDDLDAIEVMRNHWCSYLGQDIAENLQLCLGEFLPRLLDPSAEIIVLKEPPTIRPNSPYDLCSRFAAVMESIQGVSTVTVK
In short: as §1

Measured: log2 ratio of Biotin-Ahx-Ub-VS probe labelling

Sequence of USP24 (Q9UPU5 whole entry): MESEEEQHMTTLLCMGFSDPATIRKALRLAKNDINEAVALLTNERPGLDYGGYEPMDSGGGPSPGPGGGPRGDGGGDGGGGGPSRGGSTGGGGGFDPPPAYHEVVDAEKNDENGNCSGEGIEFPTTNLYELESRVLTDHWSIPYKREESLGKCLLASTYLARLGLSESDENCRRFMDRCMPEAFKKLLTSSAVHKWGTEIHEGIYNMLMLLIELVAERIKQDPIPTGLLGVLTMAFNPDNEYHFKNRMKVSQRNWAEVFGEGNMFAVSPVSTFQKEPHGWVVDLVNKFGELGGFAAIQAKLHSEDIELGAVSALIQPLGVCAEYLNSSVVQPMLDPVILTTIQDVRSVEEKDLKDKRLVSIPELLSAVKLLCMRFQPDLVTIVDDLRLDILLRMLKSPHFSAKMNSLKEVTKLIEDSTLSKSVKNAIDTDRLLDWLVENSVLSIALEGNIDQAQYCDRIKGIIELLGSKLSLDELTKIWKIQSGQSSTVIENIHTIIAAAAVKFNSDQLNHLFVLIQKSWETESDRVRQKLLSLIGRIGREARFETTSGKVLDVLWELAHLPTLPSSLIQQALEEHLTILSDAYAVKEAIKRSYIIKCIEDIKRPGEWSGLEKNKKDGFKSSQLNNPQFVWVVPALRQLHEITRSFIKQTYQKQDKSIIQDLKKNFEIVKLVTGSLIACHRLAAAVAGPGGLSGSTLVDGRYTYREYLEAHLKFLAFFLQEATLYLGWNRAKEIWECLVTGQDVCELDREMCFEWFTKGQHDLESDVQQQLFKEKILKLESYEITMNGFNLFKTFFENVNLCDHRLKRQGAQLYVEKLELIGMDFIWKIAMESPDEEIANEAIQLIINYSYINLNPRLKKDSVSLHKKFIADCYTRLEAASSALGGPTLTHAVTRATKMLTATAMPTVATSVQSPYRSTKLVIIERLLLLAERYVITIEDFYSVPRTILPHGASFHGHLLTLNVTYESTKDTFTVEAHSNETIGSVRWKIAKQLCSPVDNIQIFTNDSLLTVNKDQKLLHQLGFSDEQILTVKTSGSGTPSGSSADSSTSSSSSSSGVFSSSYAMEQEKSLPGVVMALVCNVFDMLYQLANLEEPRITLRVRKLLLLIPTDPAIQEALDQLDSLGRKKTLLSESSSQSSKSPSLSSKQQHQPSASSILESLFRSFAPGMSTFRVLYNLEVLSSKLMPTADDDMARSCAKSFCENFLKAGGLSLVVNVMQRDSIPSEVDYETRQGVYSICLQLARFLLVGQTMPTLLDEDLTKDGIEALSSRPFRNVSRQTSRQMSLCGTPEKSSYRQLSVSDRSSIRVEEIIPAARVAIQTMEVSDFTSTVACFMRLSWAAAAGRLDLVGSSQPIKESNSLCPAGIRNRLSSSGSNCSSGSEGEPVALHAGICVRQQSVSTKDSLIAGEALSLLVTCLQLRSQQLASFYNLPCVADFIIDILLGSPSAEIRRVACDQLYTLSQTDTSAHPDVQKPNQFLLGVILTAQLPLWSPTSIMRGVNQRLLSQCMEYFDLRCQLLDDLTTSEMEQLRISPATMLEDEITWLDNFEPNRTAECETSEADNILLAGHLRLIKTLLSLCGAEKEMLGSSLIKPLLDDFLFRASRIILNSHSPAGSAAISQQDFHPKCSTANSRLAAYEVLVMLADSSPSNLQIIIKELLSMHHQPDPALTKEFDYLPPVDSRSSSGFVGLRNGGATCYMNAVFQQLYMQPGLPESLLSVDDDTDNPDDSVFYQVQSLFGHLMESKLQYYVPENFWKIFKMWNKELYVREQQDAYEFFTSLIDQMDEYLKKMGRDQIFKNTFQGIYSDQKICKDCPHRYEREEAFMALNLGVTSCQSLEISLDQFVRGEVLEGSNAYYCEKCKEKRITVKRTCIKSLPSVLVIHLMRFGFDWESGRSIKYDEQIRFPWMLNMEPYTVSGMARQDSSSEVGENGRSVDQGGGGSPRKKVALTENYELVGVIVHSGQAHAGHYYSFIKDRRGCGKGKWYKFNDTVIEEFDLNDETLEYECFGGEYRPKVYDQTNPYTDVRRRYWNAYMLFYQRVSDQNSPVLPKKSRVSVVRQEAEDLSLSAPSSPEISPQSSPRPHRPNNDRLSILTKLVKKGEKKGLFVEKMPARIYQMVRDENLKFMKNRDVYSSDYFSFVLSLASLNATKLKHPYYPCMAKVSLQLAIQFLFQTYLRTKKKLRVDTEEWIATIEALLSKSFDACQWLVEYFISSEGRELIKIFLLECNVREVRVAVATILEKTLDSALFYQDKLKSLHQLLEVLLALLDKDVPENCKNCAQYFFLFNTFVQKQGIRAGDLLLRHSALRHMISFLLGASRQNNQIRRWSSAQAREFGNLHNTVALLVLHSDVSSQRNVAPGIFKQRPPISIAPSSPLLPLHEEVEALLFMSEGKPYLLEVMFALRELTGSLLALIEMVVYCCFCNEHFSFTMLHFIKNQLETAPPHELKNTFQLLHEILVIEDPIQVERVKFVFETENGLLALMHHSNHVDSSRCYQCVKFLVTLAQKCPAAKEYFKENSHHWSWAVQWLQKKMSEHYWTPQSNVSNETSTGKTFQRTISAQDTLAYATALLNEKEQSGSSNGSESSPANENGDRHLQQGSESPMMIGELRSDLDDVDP

CCc1c[nH]c(CNC(=O)CCl)n1.Cl
inactive: USP19 -0.279 | USP22 -0.0631 | USP24 -0.668 | USP25 -0.182 | USP28 -0.44
